Experimental data reported in PubChem BioAssay (NCATS).
Active and inactive are the calls of the source. The call rests on the fitted dose curve; in most records, active means well fitted curve in the direction sought with a large enough effect; inactive means no such curve, though single readings can be large or run the other way.

Target: Alpha-galactosidase A (Homo sapiens) (UniProt P06280)
Experiment: Counterscreen for Glucocerebrosidase Inhibitors: qHTS Assay for Human alpha-Galactosidase at pH 4.5 (AID 992); further: 0% is about no effect
Settings: purified enzyme, fluorogenic substrate; series mostly up to 76.9 µM; activity change, negative = inhibition: at the top concentration
Procedure, shortened: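 Quantitative HTS: compounds tested from 0.7 nM up to 77 uM against 2 nM enzyme with 80 uM 4-MU alpha-D-galactopyranoside. The 20 min room-temperature reaction is stopped with 1M NaOH/1M glycine, pH 10.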

Chain of Alpha-galactosidase A (Homo sapiens) (P06280 whole entry, looked up): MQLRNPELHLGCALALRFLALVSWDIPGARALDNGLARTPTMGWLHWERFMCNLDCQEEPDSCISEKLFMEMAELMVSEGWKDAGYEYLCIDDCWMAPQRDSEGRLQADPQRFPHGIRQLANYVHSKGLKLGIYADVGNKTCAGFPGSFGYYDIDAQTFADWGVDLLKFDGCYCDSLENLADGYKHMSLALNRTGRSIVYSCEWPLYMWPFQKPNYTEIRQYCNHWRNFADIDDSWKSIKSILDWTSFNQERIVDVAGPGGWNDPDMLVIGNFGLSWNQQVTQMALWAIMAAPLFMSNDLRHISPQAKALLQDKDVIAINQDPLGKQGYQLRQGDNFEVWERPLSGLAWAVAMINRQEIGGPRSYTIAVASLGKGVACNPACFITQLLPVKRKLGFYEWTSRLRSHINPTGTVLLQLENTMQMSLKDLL

Row | SMILES | activity change, negative = inhibition | outcome
1 | CN[C@H](CC(=O)O)C(=O)O | -0.739% (inactive) | –
2 | O=C(OCCN1CCOCC1)C1(c2ccccc2)CCCCC1 | -0.611% (inactive) | –
3 | COc1ccc(-c2ccc(N)[n+](CCCC(=O)O)n2)cc1 | 1.51% (inactive) | –
4 | COC(=O)[C@H](NC(=O)c1cc(-c2ccccc2)nc2ccccc12)c1ccccc1 | -7.68% (inactive) | –
5 | CCn1c(=O)[nH]c2cc(Cl)c(Cl)cc21 | 3.01% (inactive) | –
6 | NC(=O)c1ccccc1 | 0.931% (inactive) | –
7 | O=C1NC(=O)c2cc(Nc3ccccc3)c(Nc3ccccc3)cc21 | 1.25% (inactive) | –
8 | CC(C)NC[C@H](O)COc1ccc(CC(N)=O)cc1 | – | inactive
9 | Nc1nc2[nH]c(=O)cnc2c(=O)[nH]1 | -0.846% (inactive) | –
10 | O=c1[nH]c(=O)c2nc3ccccc3nc2[nH]1 | 0.581% (inactive) | –
11 | COc1ccccc1N1CCN(CCN(C(=O)c2ccc(F)cc2)c2ccccn2)CC1 | -1.6% (inactive) | –
12 | CCCn1c(=O)c2[nH]c(C3CCCC3)nc2n(CCC)c1=O | 0.128% (inactive) | –
13 | CC(=O)C(C)=O | 0.837% (inactive) | –
14 | NC/C=C\C(=O)O | – | inactive
15 | Fc1ccc(CN(C2=NCCN2)c2c(Cl)cccc2Cl)cc1 | 0.971% (inactive) | –
16 | COc1cc(CNC(=O)CCCCCCC(C)C)ccc1O | -1.04% (inactive) | –
17 | CCN1C(=O)C=CC1=O | -2.28% (inactive) | –
18 | CNc1cc(NS(=O)(=O)c2ccc(N)cc2)nc(NC)n1 | 2.79% (inactive) | –
19 | CCCCOC(=O)NS(=O)(=O)c1sc(CC(C)C)cc1-c1ccc(Cn2c(CC)nc3c(C)cc(C)nc32)cc1 | -1.56% (inactive) | –
20 | Nc1ccc(N2C(=O)c3ccccc3C2=O)c(Cl)c1 | 2.59% (inactive) | –
21 | N[C@H](C(=O)O)c1cc(O)cc(O)c1 | 2.34% (inactive) | –
22 | CC(N)=O | -4.12% (inactive) | –
23 | NOCC(=O)O | -4.01% (inactive) | –
24 | O=c1[nH]c2cc(Cl)ccc2c(O)c1-c1ccc(Oc2ccccc2)cc1 | 5.48% (inactive) | –
